Assay outcomes (PubChem)
HCMV antiviral: human cytomegalovirus inhibition. HFF cells, HCMV-luciferase reporter, 72 h; stronger effect = lower value. activity change, negative = inhibition, % at 57.5 µM. 410,000 tested, 4.5% active; in the data active = activity change below about -60%; inconclusive = no clear call, values can overlap the other calls; inactive = above about -39%
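After 16 h attachment at 37C, HFF cells received test compound and HCMV-luciferase (1 PFU/cell); reporter luminescence read 72 h later, data normalized against buffer-only and known inhibitor Salinomycin.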
Pf growth 96h: P. falciparum growth inhibition at 96 hours; P. falciparum luciferase reporter growth, 96 h; Potency, µM (top dose mostly 28.7 µM), for the others: at the highest dose activity change, negative = inhibition, usual class: inhibitors; 320,000 tested, 6.9% active; AID 504834; note: potency is the fitted concentration of half-maximal effect
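96 h incubation, 37 C, 5% CO2, of luciferase-reporter P. falciparum-infected RBCs (2% hematocrit, 0.05% parasitemia final) with test compounds; endpoint luminescence.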
HCV inhibitor: blocks hepatitis C virus; Huh7.5.1 HCVcc-Cre infection, luciferase reporter, 44 h; Potency, µM (doses to about 41.8 µM), without a hit: top-dose activity change, negative = inhibition, usual class: inhibitors; 340,000 tested, 3.4% active; note: potency is the fitted concentration of half-maximal effect
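After 44 h co-culture of compound, cells and HCVcc-Cre (~0.5 moi), substrate is added for 15 min at room temperature and luciferase measured over 15 sec. Cells were seeded at 1,000/well and pre-cultured 4 h.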
Pf growth 48h: P. falciparum growth inhibition at 48 hours (one generation); Potency, µM (doses to about 28.7 µM), inactives show at the highest dose activity change, negative = inhibition, most hits filed as inhibitors; P. falciparum luciferase growth in erythrocytes, 48 h; 310,000 tested, 5.9% active; note: potency is the fitted concentration of half-maximal effect
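Cell-based growth assay: transgenic P. falciparum expressing firefly luciferase, cultured in red cells within RPMI 1640 containing 0.5% w/v Albumax, 24 mM bicarbonate and gentamycin. A drop in luciferase activity indicates inhibition.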
* marks the source's active call; other numbers are inactive results; i = inactive; ? = inconclusive; nt = no result given; ! = not confirmed by another sample; [ ] = another dose, or the depositor's remark. An excerpt weighted towards active compounds, which were near 13% of everything screened. Unless noted, calls come from the whole dose curve; as a rule, active = well fitted inhibition curve with a large enough effect; inconclusive = small, poorly fitted or top-dose-only effect, or another doubt; inactive = no such curve, though single readings can be large or run the other way. % is set by controls: 0 for no effect and ±100 for the full control effect.

SMILES	HCMV antiviral	Pf growth 96h	HCV inhibitor	Pf growth 48h
CN[C@@H](CO)C(=O)NC[C@H]1O[C@@H](n2cnc3c(N)ncnc32)[C@H](O)[C@@H]1O	-4	nt	nt	nt
COc1ccc(C2CC(=O)c3cnc(NC(=O)c4ccco4)nc3C2)cc1 (configuration not stated)	-25	28%	15%	6%
COc1ccccc1N1CCN(C(=O)Cn2c(=O)nc(-c3ccccc3)c3cc(Cl)ccc32)CC1	-6	nt	nt	nt
O=S(=O)(NC1CCCC1)c1ccccc1Br	-97*	24%	19%	20%
C[C@@]1([C@@H](NC(=O)c2cccs2)c2ccc(-c3ccccc3)cc2)C[C@H]1C1CCCCC1	2	2.6µM*	8%[8.37 µM]	1.9µM*
CC(C)N1CCC(N2CCN(CCCc3ccccc3)CC2CCO)CC1 (configuration not stated)	-16	?	?	?
Cc1sc2nc(-c3cccs3)nc(N3CCCN(C)CC3)c2c1C	nt	?	nt	10µM*
C/C(=N\NC(=O)c1ccc(NS(=O)(=O)c2cccs2)cc1)c1ccc(C(C)(C)C)cc1	15	?	7.1µM*	3%
CCOC(=O)C1CCCCN1Cc1cccc(OCc2ccccc2)c1 (configuration not stated)	-15	13µM*	-3%	-13%
COc1ccccc1NC(=O)C1CCN(c2ncnc3c2nc2n3CCCCC2)CC1	-4	10µM*	?	?
Cc1ccc(S(=O)(=O)c2cnc(SCC(=O)Nc3cc(C)cc(C)c3)nc2N)cc1	-11	nt	nt	nt
CN(CCNC(=O)c1ccc(N2CCCC2=O)cc1)CCc1ccccc1	15	8.3µM*	16%	?
C[C@]12CC[C@@H]3c4ccc(O)cc4CC[C@H]3[C@@H]1CCC2=O	47	13µM*	-8%[8.37 µM]	?
CSc1nc2c(c(=O)[nH]c(=O)n2C)n1Cc1ccc(Cl)cc1	19	?	25µM*	15%
O=C(Nc1ccc2c(c1)OCCO2)c1cc2ccccc2o1	117	-21%	22µM*	248%
CC(C)(C)c1cc([N+](=O)[O-])cc(C(C)(C)C)c1O	-100*	-22%	10µM*	-22%
CCCCNC(=O)CSc1nc2n[nH]c(C)c2c(=N)n1-c1cccc(C)c1	15	nt	nt	nt
CCOc1cc(C(=O)Nc2ccc3c(c2)n(C)c(=O)c(=O)n3C)cc(OCC)c1OCC	6	nt	nt	nt
O=S(=O)(c1ccc(F)cc1)N(CCO)CC(O)Cn1c2ccccc2c2ccccc21 (configuration not stated)	42	?	-10%	15µM*
O=[N+]([O-])c1ccc(N2CCCCC2)nc1N1CCCCC1	-36	3.3µM*	-29%	2.1µM*
CCOC(=O)c1cccc(NC(=O)CC(c2cc(OC)c(OC)c(OC)c2)N2Cc3ccccc3C2=O)c1 (configuration not stated)	7	nt	nt	nt
OC1(c2ccc(Cl)c(Cl)c2)C[n+]2ccccc2N1Cc1ccccc1 (configuration not stated)	?	?	-11%	3.7µM*
O=C(NCc1ccc(F)cc1)Nc1nnc([C@@H]2C[C@H](O)[C@@H](CO)O2)s1	-1	nt	nt	nt
Cc1ccc(C2Oc3ccccc3C3=C2C(c2cccs2)n2ncnc2N3)cc1 (configuration not stated)	-14	?	13µM*	12µM*
COc1cccc(-c2nn(C)c3sc(C(=O)N4CCN(c5cccc(C)c5)C(C)C4)cc23)c1 (configuration not stated)	-15	nt	nt	nt
SMILES	HCMV antiviral	Pf growth 96h	HCV inhibitor	Pf growth 48h
COc1ccc(C)cc1NC(=O)C(Sc1nnc2ccccn12)c1ccccc1 (configuration not stated)	-20	-12%	?	-14%
Fc1ccccc1Nc1nc(NCc2ccco2)nc(N2CCOCC2)n1	16	157%	35µM*	-25%
CN(C)S(=O)(=O)Nc1cccc(NC(=O)CC23CC4CC(CC(C4)C2)C3)c1	10	-21%	-18%	0%
Cc1ccc(S(=O)(=O)N2CCN(C(=O)c3cc(-c4cccs4)nn3-c3ccccc3)CC2)cc1	-2	7%	-1%	-2%
O=C(Nc1ccc(Cl)cc1)c1csc([C@@H]2C[C@H](O)[C@@H](CO)O2)n1	-7	nt	nt	nt
FC(F)(F)c1cccc(N2CCN(C(=S)NC3CCCC3)CC2)c1	-29	13µM*	32µM*	?
Cc1cccc(Oc2coc3cc(OCC(=O)NC4CCCCC4)ccc3c2=O)c1	-12	nt	nt	nt
COc1ccc2nc(NC(=O)/C=C/c3ccc4c(c3)OCO4)sc2c1	15	1.9µM*	13%	-1%
CCN(C(=O)c1cnc(NC(C)C)cc1C(F)(F)F)c1ccc(Cl)cc1	-23	12µM*	?	?
